Screens (PubChem BioAssay)
MBD2 inh = inhibitors of human MBD2 binding to methylated oligonucleotide; TR-FRET; 0.31% of 370,000 active; inhibition, % at 4.4 µM; Q9UBB5; in the data active means inhibition above about 13%
Target sequence (Q9UBB5 whole entry, looked up): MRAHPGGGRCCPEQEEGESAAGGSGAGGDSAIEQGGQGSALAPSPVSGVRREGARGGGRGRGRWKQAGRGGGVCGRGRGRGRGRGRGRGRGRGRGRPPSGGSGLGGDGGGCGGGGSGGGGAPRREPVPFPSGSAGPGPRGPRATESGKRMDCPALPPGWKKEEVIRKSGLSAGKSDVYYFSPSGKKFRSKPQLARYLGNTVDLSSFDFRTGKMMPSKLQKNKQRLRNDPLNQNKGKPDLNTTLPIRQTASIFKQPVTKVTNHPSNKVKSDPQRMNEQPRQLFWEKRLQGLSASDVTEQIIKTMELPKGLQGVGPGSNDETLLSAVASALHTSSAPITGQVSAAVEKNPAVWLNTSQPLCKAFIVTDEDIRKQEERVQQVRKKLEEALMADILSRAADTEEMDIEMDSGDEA
M18AAP inhibitor = blocks P. falciparum M18 aspartyl aminopeptidase | recombinant PfM18AAP, H-Glu-NHMec fluorogenic cleavage | 1.2% of 290,000 active | inhibition, % at 7.35 µM | AID 1822;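 active means inhibition above the campaign mean inhibition over all tested compounds plus 3 SD, cut at about 28% in these data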;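 further: 0% = plate median of test compound wells and 100% = 2 mM ZnCl2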
UHRF1 binding = UHRF1 methyl-DNA binding inhibition | inhibition, % at 4.4 µM | 0.75% of 370,000 active | UHRF1 binding to methylated oligo, TR-FRET | AID 687016; in the data active means inhibition above about 21%;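 further: UHRF1 SRA domain binding a hemimethylated CpG hairpin DNA probe; 0% = median of test compound wells and 100% = reference inhibitor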
PfGluPho inh = PfG6PD (Plasmodium falciparum) enzyme inhibition | PfGluPho enzyme, NADPH resazurin-diaphorase fluorescence | inhibition, % at 20 µM | 0.78% of 350,000 active | AID 504690;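 active means inhibition reaching at least a set limit at 20 µM in the primary screen, cut at about 59% in these data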;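 further: 0% = DMSO wells with substrate and 100% = DMSO wells lacking glucose-6-phosphate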
PRMT1 FP inh = inhibitors of human PRMT1; Q99873; recombinant PRMT1, activity-based probe fluorescence polarization; inhibition, % at 2.79 µM; 1.3% of 370,000 active; AID 652257;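 active means inhibition above about 21% made by adding two undisclosed values, limit read from the data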
Numbers without * were called inactive; nt = no result shown. Hits are enriched below; roughly 3.3% of the tested compounds scored in any of these assays.

SMILES	MBD2 inh	M18AAP inhibitor	UHRF1 binding	PfGluPho inh	PRMT1 FP inh
Cc1n[nH]c(C)c1CN(C)C(=O)C1CCC(=O)N(CCc2cccc(F)c2)C1 (stereo not drawn)	0	1	-1	-8	1
CN1/C(=C\C(=O)c2cccc([N+](=O)[O-])c2)Sc2ccccc21	-5	12	-2	16	6
CCc1ccc(NC(=O)NNC(=O)c2ccc3ccccc3c2O)cc1	-1	29*	0	-38	4
Cc1cc(C)c2nc(NNC(=O)c3ccc(S(=O)(=O)N4CC(C)CC(C)C4)cc3)sc2c1 (stereo not drawn)	5	29*	-2	6	12
CC(=O)C1=C(C)NC(SCC(N)=O)=C(C#N)C1c1ccco1 (stereo not drawn)	0	1	-2	7	0
COc1ccc(CCNC(=O)c2c(N)[nH]c(C(=O)c3ccccc3)c2-c2ccc(N(C)C)cc2)cc1	0	nt	3	nt	-2
N#CC12COC3(CCCCC3C1(C#N)C#N)OC2=N (stereo not drawn)	5	5	5	13	35*
Cc1ccc(/C(N)=N/OC(=O)Cc2cccc3ccccc23)cc1	6	2	24*	9	-1
O=C(N/N=C/c1ccc(OC(=O)c2ccccc2Cl)cc1)c1cc(O)cc(O)c1	12	3	37*	-3	6
Cc1ccc(C)c(NC(=O)C2CCCN2S(=O)(=O)c2cccc3cccnc23)c1 (stereo not drawn)	-4	nt	-1	nt	-5
COc1ccc(NC(=O)N(C)C[C@H]2OCCCC[C@H](C)Oc3ccc(NC(=O)Nc4cccc5ccccc45)cc3C(=O)N([C@@H](C)CO)C[C@H]2C)cc1	-4	nt	-1	nt	1
CS(=O)(=O)Nc1ccc(-c2n[nH]c(=S)n2-c2ccccc2)cc1	-1	31*	-1	43	-3
COc1ccc(S[C@]2(C(=O)N3CCOCC3)CC(=O)N(C(=O)Nc3ccc(C)c(Cl)c3)[C@@H]2c2ccc(OC)cc2)cc1	1	nt	3	nt	11
COc1ccc(NC(=O)C2CCC(C(C)(C)C)CC2)cc1S(=O)(=O)N1CCOCC1 (stereo not drawn)	-7	nt	-4	12	3
CC(=O)Nc1ccc(S(=O)(=O)Nc2cccc(-c3nc4cc(C)ccc4o3)c2)cc1	6	nt	21*	-14	-3
N=C1CCCN1CC(=O)c1ccc(Br)cc1	6	-5	22*	15	-2
CC1(C)Cc2nc3sc(C(=O)NCCCO)c(N)c3cc2CS1	4	16	-1	18	10
COCCN(C(=O)CN1CCc2ccccc21)c1c(N)n(Cc2ccccc2)c(=O)[nH]c1=O	0	nt	41*	0	1
Cc1ccc2sc(NNC(=O)c3cc(=O)c4ccccc4o3)nc2c1C	6	30*	4	4	10
COc1cccc(NC(=O)CN(C)C(=O)CSCC(=O)Nc2ccc(C)cc2)c1	2	nt	29*	4	2
Cc1[nH]c2ccccc2c1/C=N/NC(=O)c1cc(C(C)C)[nH]n1	2	-3	25*	8	3
COc1ccc(-c2cc(NC(=O)Cc3c(C)[nH]c4ccccc34)ccc2Nc2cccnc2)cc1F	-1	nt	-3	nt	-1
CC(=O)/C(=N\Nc1ccccc1)Sc1cccc2cccnc12	1	31*	-2	-37	-1
CCOC(=O)C1(C(=O)OCC)COC(=O)C1CN1Cc2cc3ccccc3nc2C1 (stereo not drawn)	3	nt	1	2	23*
CC1(C)C(C(=O)O)N2C(=O)C(NC(=O)Cc3ccccc3)C2S1=O (stereo not drawn)	4	21	-4	-8	23*
SMILES	MBD2 inh	M18AAP inhibitor	UHRF1 binding	PfGluPho inh	PRMT1 FP inh
COC(=O)c1c(NC(=O)Nc2ccc(Cl)cc2)sc(C)c1C	2	13	-1	-8	3
O=C(c1cc(C2CC2)on1)N(C1CCCCC1)C1CCCCC1	8	nt	0	nt	-2
C=C(C)CN(CC)Cc1c(C(=O)N(C)CCCC)nc2ccccn12	6	-4	0	2	-2
C=CCC(CC(O)COCCC)C(=O)NNC(=S)Nc1ccccc1 (stereo not drawn)	5	30*	-1	7	-1
CCOc1cc(CCNC(=O)c2cc3ccsc3n2C)ccc1OC	-1	nt	3	nt	0
COC(=O)[C@@]12CCCCC3=C1N(CCC3)C(=O)[C@H]2CC(=O)NCc1ccccc1	1	nt	0	nt	0
O=C(NCC(c1cccs1)N1CCOCC1)c1ccc([N+](=O)[O-])cc1 (stereo not drawn)	1	-1	25*	3	0
COc1ccc(NC(=O)c2cc([N+](=O)[O-])ccc2NC(=O)CNCc2ccccn2)c(OC)c1	-10	26	-5	30	25*
O=C(COc1ccc(Cl)cc1)NNC(=O)CSc1nncs1	-3	29*	-2	20	-1
COc1ccc(C(=O)CC(=O)c2ccc(C(C)(C)C)cc2)cc1	2	nt	2	-9	4
CCCn1c(=N)c(C(=O)NC2CCCC2)cc2c(=O)n3cccc(C)c3nc21	-9	3	-2	6	-2
COCCCNC(=S)N1CCN(c2nc(-c3ccc(F)cc3)cs2)CC1	6	2	65*	10	2
COc1ccc(OC)c(NC(=O)CSc2ncnc3sc(C)cc23)c1	-1	nt	2	-19	23*
O=C(Nc1nc(-c2ccccc2)cs1)Nc1ccc(F)cc1F	2	-14	-2	3	-3
COC(=O)Cc1nnn2c1[C@H](C)[C@H](c1ccccc1Br)OC[C@@H]2c1ccccc1	-2	nt	4	nt	1
O=C(NCC(F)(F)F)c1ccc2sc([C@@H]3O[C@H](CO)[C@H](O)[C@H](O)[C@H]3O)nc2c1	-3	nt	2	nt	2
C[C@](N)(Cc1ccc(O)c(O)c1)C(=O)O	12	65*	40*	32	15
C=CCN1C(=O)c2[nH]nc(-c3ccccc3)c2C1c1ccc(C)cc1 (stereo not drawn)	1	nt	1	nt	1
COc1ccc(NC(=O)CS(=O)c2ccc(Cl)c(Cl)c2)cc1 (stereo not drawn)	-7	-14	0	-11	0
CCOC(=O)c1[nH]c(C)c(C(=O)OCc2c(C)noc2C)c1C	5	-10	22*	-21	4
O=C(O)c1ccccc1C(=O)c1ccc(-c2ccccc2)cc1	6	4	3	-17	3
CCOc1ccccc1OCC(=O)Nc1cc(S(=O)(=O)N2CCCCC2)ccc1N1CCN(CC)CC1	2	nt	-2	6	1
CCOC(=O)[C@]12CCCC3=C1N(CCC3)C(=O)[C@@H](CC(=O)NCCCN1CCCC1=O)C2	-2	nt	0	nt	-4
O=C1/C(=C\c2ccco2)SC(=S)N1c1ccc(O)cc1	8	31*	5	-3	14
COC(=O)[C@]12C[C@H](CC(=O)NCC3CCCCC3)C(=O)N(CCc3ccc(OC)c(OC)c3)C1=C[C@H](COCc1ccccc1)O[C@@H]2C	4	nt	0	nt	-2
CCOC(=O)c1oc2ccccc2c1NC(=O)C(C)(C)C	6	-15	52*	5	-3
CCc1ccc(S(=O)(=O)Nc2ccc(-c3ccc4nncn4n3)cc2)s1	0	nt	23*	-6	4
O=C(Nc1nnc(CSCc2ccc(Cl)cc2)s1)c1cccc([N+](=O)[O-])c1	-3	-3	0	52	-1
O=C(COC(=O)Cc1cccs1)Nc1ccc(OC(F)(F)F)cc1	3	nt	-1	4	78*
